Test results taken from the supplement of paper PMC6411743.
± gives the standard deviation of the averaged measurements. The full data set covers some 5,400 targets. This sample favours those with the largest changes.

Compound: Nc1nc2c(ncn2[C@@H]2O[C@H](COP(=O)(O)OP(=O)(O)OP(=O)(O)O)[C@@H](O)[C@H]2O)c(=O)[nH]1 [guanosine triphosphate]
Assay: NP40-soluble protein abundance relative to vehicle (solubility fold change) (ratio); higher = more soluble protein in presence of GTP
Description: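 Solubility proteome profiling in Jurkat crude lysate. Lysate was treated with Mg-GTP (0.1-10 mM) for 10 min at room temperature and 3 min at 37 °C, then solubilised with 0.8% NP40 and benzonase, followed by ultracentrifugation. Proteins were quantified by TMT10 LC-MS/MS; the value is the NP40-soluble abundance relative to the NP40-processed vehicle, from 3 independent experiments.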

Sequence of UniProt Q8WX92 (Q8WX92 whole entry, one chain of several): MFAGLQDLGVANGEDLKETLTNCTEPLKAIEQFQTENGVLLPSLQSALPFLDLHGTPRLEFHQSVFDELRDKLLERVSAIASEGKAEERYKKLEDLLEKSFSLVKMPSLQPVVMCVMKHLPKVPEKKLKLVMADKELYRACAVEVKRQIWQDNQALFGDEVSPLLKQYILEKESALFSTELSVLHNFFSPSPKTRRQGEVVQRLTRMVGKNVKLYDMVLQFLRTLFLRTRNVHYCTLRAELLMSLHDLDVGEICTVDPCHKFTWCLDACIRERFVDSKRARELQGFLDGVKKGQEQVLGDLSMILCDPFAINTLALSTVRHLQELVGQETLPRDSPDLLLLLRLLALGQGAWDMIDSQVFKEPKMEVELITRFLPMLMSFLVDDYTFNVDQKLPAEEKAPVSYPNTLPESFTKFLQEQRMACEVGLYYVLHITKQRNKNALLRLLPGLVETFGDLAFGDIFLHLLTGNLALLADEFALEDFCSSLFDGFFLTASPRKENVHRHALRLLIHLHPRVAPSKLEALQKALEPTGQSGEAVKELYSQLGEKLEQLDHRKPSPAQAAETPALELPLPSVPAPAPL
Sequence of UniProt Q96RQ3 (Q96RQ3 whole entry, one chain of several): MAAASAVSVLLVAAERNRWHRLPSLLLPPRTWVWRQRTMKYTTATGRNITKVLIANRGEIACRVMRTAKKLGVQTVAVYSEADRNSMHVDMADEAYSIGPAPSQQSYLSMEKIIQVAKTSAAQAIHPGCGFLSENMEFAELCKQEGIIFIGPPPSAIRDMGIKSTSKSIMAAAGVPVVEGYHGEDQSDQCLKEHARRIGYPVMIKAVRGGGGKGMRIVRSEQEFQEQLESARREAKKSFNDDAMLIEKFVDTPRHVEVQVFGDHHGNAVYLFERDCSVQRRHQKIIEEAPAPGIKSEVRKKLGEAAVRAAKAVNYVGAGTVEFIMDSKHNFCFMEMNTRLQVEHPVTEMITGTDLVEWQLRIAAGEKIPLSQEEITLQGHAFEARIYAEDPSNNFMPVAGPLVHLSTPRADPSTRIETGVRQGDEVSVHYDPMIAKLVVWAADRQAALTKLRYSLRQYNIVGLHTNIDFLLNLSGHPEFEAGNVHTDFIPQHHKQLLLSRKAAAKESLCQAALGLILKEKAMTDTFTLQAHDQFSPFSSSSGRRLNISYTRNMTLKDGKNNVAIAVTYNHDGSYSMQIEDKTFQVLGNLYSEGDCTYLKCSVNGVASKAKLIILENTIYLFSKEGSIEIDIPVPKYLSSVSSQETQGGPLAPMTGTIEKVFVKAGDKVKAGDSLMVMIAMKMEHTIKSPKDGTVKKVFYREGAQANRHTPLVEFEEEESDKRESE
Sequence of UniProt Q16629 (Q16629 whole entry, one chain of several): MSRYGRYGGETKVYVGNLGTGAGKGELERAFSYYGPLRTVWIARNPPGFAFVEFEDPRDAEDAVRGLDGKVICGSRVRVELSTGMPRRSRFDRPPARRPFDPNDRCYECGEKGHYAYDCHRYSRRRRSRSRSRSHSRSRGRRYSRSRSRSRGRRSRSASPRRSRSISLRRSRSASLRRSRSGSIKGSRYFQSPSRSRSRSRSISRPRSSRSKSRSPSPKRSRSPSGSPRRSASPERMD
Sequence of UniProt P07766 (P07766 whole entry, one chain of several): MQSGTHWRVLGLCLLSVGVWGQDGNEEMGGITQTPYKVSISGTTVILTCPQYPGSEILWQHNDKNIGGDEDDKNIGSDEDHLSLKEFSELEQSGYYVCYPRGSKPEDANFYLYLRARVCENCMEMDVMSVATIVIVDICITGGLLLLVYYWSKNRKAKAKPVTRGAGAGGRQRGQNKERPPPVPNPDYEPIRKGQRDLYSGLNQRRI
Sequence of UniProt Q9Y375 (Q9Y375 whole entry, one chain of several): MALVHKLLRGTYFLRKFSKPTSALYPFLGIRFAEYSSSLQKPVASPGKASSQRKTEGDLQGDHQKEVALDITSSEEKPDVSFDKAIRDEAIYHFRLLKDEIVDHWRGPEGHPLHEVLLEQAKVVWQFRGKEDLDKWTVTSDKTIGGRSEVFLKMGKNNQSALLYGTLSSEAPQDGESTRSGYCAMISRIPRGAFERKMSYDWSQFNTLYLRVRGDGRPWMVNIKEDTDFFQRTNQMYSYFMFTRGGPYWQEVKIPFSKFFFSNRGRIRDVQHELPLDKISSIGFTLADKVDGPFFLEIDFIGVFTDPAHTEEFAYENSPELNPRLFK

Target	NP40-soluble protein abundance (concentration: 0.1mM)	NP40-soluble protein abundance (concentration: 0.5mM)	NP40-soluble protein abundance (concentration: 1mM)	NP40-soluble protein abundance (concentration: 2mM)	NP40-soluble protein abundance (concentration: 4mM)	NP40-soluble protein abundance (concentration: 6mM)	NP40-soluble protein abundance (concentration: 8mM)	NP40-soluble protein abundance (concentration: 10mM)
E9PSH8|P07766 (UniProt P07766)	0.955 ± 0.049	0.991 ± 0.076	0.986 ± 0.071	0.958 ± 0.085	0.962 ± 0.082	0.96 ± 0.082	0.978 ± 0.068	0.983 ± 0.11
A0A0X1KG71|Q8WX92 (UniProt Q8WX92)	0.9588 ± 0.0051	0.964 ± 0.014	0.9785 ± 0.0083	0.973 ± 0.016	0.957 ± 0.025	0.96 ± 0.012	0.936 ± 0.024	0.946 ± 0.02
H0YL22|Q9Y375 (UniProt Q9Y375)	0.979 ± 0.059	1.05 ± 0.082	0.936 ± 0.088	0.969 ± 0.071	0.922 ± 0.036	0.924 ± 0.065	0.921 ± 0.071	0.943 ± 0.059
A0A0B4J1Z1|C9JAB2|Q16629|Q16629-2|Q16629-3|Q16629-4 (UniProt Q16629)	1.089 ± 0.0095	1.36 ± 0.1	1.57 ± 0.23	1.58 ± 0.16	1.44 ± 0.33	1.55 ± 0.35	1.74 ± 0.47	1.75 ± 0.52
E9PG35|E9PHF7|F5GYT8|Q96RQ3|G5E9X5 (UniProt Q96RQ3)	1.04 ± 0.093	1.07 ± 0.078	1.02 ± 0.16	1.08 ± 0.11	1.09 ± 0.15	1.08 ± 0.077	1.05 ± 0.19	1.03 ± 0.13
